Test results reported in PubChem BioAssay (NCI).
This is part of a sample that, as a whole, favours compounds with a hit. Of some 79,000 tested, about 15% had one in any assay. The source made the active and inactive calls. Cut-off read from the data, not from the text of the source: active = growth inhibition above about 70%; inactive = the rest.

Legend:
[1] = NCI Yeast Anticancer Drug Screen. Data for the rad50 strain (AID 155);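 note: 0% = growth of vehicle-only cultures of the same strain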; settings: S. cerevisiae rad50 strain growth inhibition, stronger effect = higher value
Procedure, shortened: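 Compounds were tested on a yeast strain with an engineered DNA damage repair alteration; the reported value is growth inhibition normalised to vehicle treatment.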

[2] = NCI Yeast Anticancer Drug Screen. Data for the mec2-1 strain (AID 157); settings: S. cerevisiae mec2-1 strain, stronger effect = higher value
Procedure, shortened: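 Growth inhibition is read against vehicle-treated controls after compound exposure of the mec2-1 yeast strain, which is defective in DNA damage repair or cell cycle control.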

[3] = NCI Yeast Anticancer Drug Screen. Data for the sgs1 mgt1 strain (AID 161);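 note: 0% = growth of cultures given vehicle only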; settings: S. cerevisiae sgs1 mgt1 strain, stronger effect = higher value
Procedure, shortened: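 This yeast growth screen uses a strain with defined DNA-repair lesions; compound-treated growth is compared with vehicle-treated growth.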

[4] = NCI Yeast Anticancer Drug Screen. Data for the cln2 rad14 strain (AID 165);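 note: 0% = growth equal to vehicle treated cultures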; settings: S. cerevisiae cln2 rad14 strain, stronger effect = higher value
Procedure, shortened: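 Growth inhibition, relative to vehicle-treated controls, is the read-out. The test organism is a yeast strain with defined genetic alterations, cln2 rad14.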

[5] = NCI Yeast Anticancer Drug Screen. Data for the bub3 strain (AID 167); settings: S. cerevisiae bub3 mutant strain, stronger effect = higher value
Procedure, shortened: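 Growth of a checkpoint-deficient yeast mutant is measured after compound exposure. Values represent inhibition relative to vehicle.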

[6] = NCI Yeast Anticancer Drug Screen. Data for the mlh1 rad18 strain (AID 175); settings: S. cerevisiae mlh1 rad18 strain growth inhibition, stronger effect = higher value
Procedure, shortened: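 Cells of a genetically altered yeast strain, deficient in DNA damage repair, were treated with compound. Their growth was then compared with that of vehicle-treated cultures to give inhibition.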

[7] = at 5.0 µM (retest, dose inferred, filed as 0.5)
[8] = at 50.0 µM (retest, dose inferred, filed as 5.0)

Measured: growth inhibition

CC1=C(C#N)C(=O)N(C)C(=O)C1(Cl)Cl
inactive: [1]; [7] -2% | [1]; [8] -12% | [1]; at 50.0 µM -1.3% | [2]; [7] 0% | [2]; [8] -2% | [2]; at 50.0 µM -8.1% | [3]; [7] 1% | [3]; [8] -3% | [3]; at 50.0 µM -7.45% | [4]; [7] 0% | [4]; [8] -12% | [4]; at 50.0 µM 14.6% | [5]; [7] 3% | [5]; [8] 4% | [5]; at 50.0 µM 5.05% | [6]; [7] 1% | [6]; [8] -3% | [6]; at 50.0 µM 9.45%

Cc1ccc(-c2c(C#N)c(-c3ccc(Cl)cc3)c(C#N)c(=O)n2NS(=O)(=O)c2ccccc2)cc1
active: [2]; at 50.0 µM 71% | [5]; at 50.0 µM 71% | [6]; at 50.0 µM 74.3%
inactive: [1]; [7] 38% | [1]; [8] 50% | [1]; at 50.0 µM 63.2% | [2]; [7] 34% | [2]; [8] 59% | [3]; [7] 28% | [3]; [8] 58% | [3]; at 50.0 µM 69% | [4]; [7] 53% | [4]; [8] 60% | [4]; at 50.0 µM 63.6% | [5]; [7] 52% | [5]; [8] 64% | [6]; [7] 31% | [6]; [8] 49%

C[n+]1c(-c2ccc(/C=N\Nc3nnc(S)n3/N=C/c3ccc(-c4cn5ccccc5[n+]4C)cc3)cc2)cn2ccccc21
active: [1]; [8] 98% | [1]; at 50.0 µM 94.5% | [2]; [8] 96% | [2]; at 50.0 µM 92.9% | [3]; [8] 97% | [3]; at 50.0 µM 95.8% | [4]; [8] 94% | [4]; at 50.0 µM 92.1% | [5]; [8] 98% | [5]; at 50.0 µM 93% | [6]; [8] 97% | [6]; at 50.0 µM 96.8%
inactive: [1]; [7] 7% | [2]; [7] -16% | [3]; [7] 3% | [4]; [7] 4% | [5]; [7] 29% | [6]; [7] 10%

O=C1/C(=C\c2ccc(Cl)cc2Cl)Sc2scc(-c3cccc([N+](=O)[O-])c3)[n+]21
active: [1]; [8] 98% | [1]; at 50.0 µM 85.6% | [2]; [8] 99% | [2]; at 50.0 µM 86.1% | [3]; [8] 98% | [3]; at 50.0 µM 89.9% | [4]; [8] 97% | [4]; at 50.0 µM 88.5% | [5]; [7] 96% | [5]; [8] 97% | [5]; at 50.0 µM 85.5% | [6]; [8] 99% | [6]; at 50.0 µM 90.9%
inactive: [1]; [7] 17% | [2]; [7] 36% | [3]; [7] 69% | [4]; [7] 28% | [6]; [7] 23%
